Assay [1] is described as follows: A CellTox Green Cytotoxicity Assay to monitor cytotoxicity in HepG2 cells - 8 hour (AID 1224890). Also: nearly all actives have a fitted effect of over 45% in size. The method in brief:
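Real-time, homogeneous cytotoxicity readout: dead-cell DNA staining by CellTox Green in HepG2 monolayers, fluorescence measured at timed intervals up to 40 h of continuous compound exposure.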

A short description of assay [2]: qHTS assay to identify small molecule antagonists of the estrogen receptor alpha (ER-alpha) signaling pathway using the BG1 cell line in the presence of 0.1 nM 17-beta-estradiol - cell viability counter screen (AID 1259241). Also: nearly all actives have a fitted effect of over 40% in size. Also: potency is read from the fitted curve at half-maximal effect. In short, it runs like this:
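VM7Luc4E2, 4,000 cells/well, phenol red-free medium + 10% charcoal-stripped FBS; 24 hr plating; cpd + 0.1 nM E2 final, 22 hr 37C/5% CO2; CellTiter-Fluor 30 min, fluorescence.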
(In general: Quantitative high-throughput screening tests each substance at several concentrations.)

Assay [3] can be described thus: qHTS assay to identify small molecule antagonists of the androgen receptor (AR) signaling pathway using the MDA cell line in the presence of 0.5 nM R1881 - cell viability counter screen (AID 1259242). Also: nearly all actives have a fitted effect of over 45% in size. Also: potency is read from the fitted curve at half-maximal effect. The method in brief:
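Cytotoxicity toward MDA-kb2 cells is measured by CellTiter-Fluor live-cell protease fluorescence after 16 hr compound exposure at 37C in the presence of 0.5 nM R1881 stimulator.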

Assay [4] concerns the target Androgen receptor (Homo sapiens) (UniProt P10275). Kind of assay: qHTS assay to identify small molecule antagonists of the androgen receptor (AR) signaling pathway using the MDA cell line in the presence of 0.5 nM R1881 (AID 1259243). Also: nearly all actives have a fitted effect of over 50% in size. Also: potency is read from the fitted curve at half-maximal effect. In short, it runs like this: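 Steps: seed MDA-kb2 cells, incubate 5 hr at 37C; pin-transfer compounds in DMSO; add R1881 to 0.5 nM final; incubate 16 hr; add ONE-Glo, wait 30 min at room temperature; read luminescence.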

A short description of assay [5]: qHTS assay to identify small molecule phospholipidosis (PLD) inducers (AID 1259344; active = well fitted curve in the direction sought with a large enough effect; an effect the other way counts as inactive or inconclusive). The method in brief:
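HepG2 cells, 900/well, treated with compound plus LipidTOX Red for 24 h at 37 C; amiodarone positive and DMSO negative controls. Fixed with paraformaldehyde/Hoechst, then high-content imaging scored LipidTOX pit count and integrated intensity per well and per cell.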

Assay [6] in a line: qHTS assay to identify small molecule HDAC inhibitors (AID 1259364). Also: nearly all actives have a fitted effect of over 45% in size. Also: potency is read from the fitted curve at half-maximal effect. In short, it runs like this:
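Homogeneous cell-based luminescent assay of endogenous class I/II HDAC activity; HCT-116 cells, 2 h compound exposure, 30 min HDAC-Glo development at RT.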

The nature of assay [7]: qHTS assay to identify small molecule HDAC inhibitors - cell viability counter screen (AID 1259365). Also: series mostly up to about 92 µM; nearly all actives have a fitted effect of over 50% in size. In short, it runs like this: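 Luminescence from CellTiter-Glo, developed 30min at room temperature, reports viability of wild-type HCT-116 cells treated 2hr with compounds at 37 C and 5% CO2 after overnight plating.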
Assay [8] is described as follows: qHTS assay to identify small molecule agonists of the sonic hedgehog signaling (Shh) pathway - cell viability counter screen (AID 1259366). Also: nearly all actives have a fitted effect of over 50% in size. Also: potency is read from the fitted curve at half-maximal effect. In short, it runs like this: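 Cytotoxicity counter screen run in the same wells as the Shh reporter assay. NIH/3T3 cells carrying a Gli1 response element–driven luciferase were treated with DMSO-dissolved compounds for 24hr, and live-cell protease activity was measured with CellTiter-Fluor.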

A short description of assay [9]: qHTS assay to identify small molecule antagonists of the sonic hedgehog signaling (Shh) pathway - cell viability counter screen (AID 1259367). Also: nearly all actives have a fitted effect of over 55% in size. Also: potency is read from the fitted curve at half-maximal effect. In short, it runs like this: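 NIH/3T3-derived Gli1-Luc reporter cells, 2,000/well, plated 4 hr before compound addition, then stimulated with conditioned medium for 24 hr at 37C. Viability measured in the same wells by CellTiter-Fluor fluorescence, reagent added at 23 hr for 1 hr.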

In assay [10] the target is Estrogen receptor (Homo sapiens) (UniProt P03372). Nature of the assay: qHTS assay to identify small molecule antagonists of the estrogen receptor alpha (ER-alpha) signaling pathway using the BG1 cell line in the presence of 0.1 nM 17-beta-estradiol (AID 1259244). Also: nearly all actives have a fitted effect of over 50% in size. Also: potency is read from the fitted curve at half-maximal effect. The method in brief: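 After 5 days in hormone-depleted medium (charcoal-stripped serum, no phenol red), VM7Luc4E2 cells were seeded, incubated 24 h, then co-treated with compound and 0.1 nM (final) estradiol for 22 h before luminescence detection.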

This note sets out measurements from PubChem BioAssay (Tox21).

Structures are written as SMILES. Records with an inconclusive call do not appear. Activity calls are given as the source filed them. Unless noted, calls follow the shape of the dose curve; as a rule, active = well fitted curve in the direction sought with a large enough effect in the repeat runs; inconclusive = weak or mixed curves; inactive = no such curve, though single readings can be large; an effect the other way counts as inactive or inconclusive.

Estrogen receptor (Homo sapiens), sequence (P03372 whole entry, looked up): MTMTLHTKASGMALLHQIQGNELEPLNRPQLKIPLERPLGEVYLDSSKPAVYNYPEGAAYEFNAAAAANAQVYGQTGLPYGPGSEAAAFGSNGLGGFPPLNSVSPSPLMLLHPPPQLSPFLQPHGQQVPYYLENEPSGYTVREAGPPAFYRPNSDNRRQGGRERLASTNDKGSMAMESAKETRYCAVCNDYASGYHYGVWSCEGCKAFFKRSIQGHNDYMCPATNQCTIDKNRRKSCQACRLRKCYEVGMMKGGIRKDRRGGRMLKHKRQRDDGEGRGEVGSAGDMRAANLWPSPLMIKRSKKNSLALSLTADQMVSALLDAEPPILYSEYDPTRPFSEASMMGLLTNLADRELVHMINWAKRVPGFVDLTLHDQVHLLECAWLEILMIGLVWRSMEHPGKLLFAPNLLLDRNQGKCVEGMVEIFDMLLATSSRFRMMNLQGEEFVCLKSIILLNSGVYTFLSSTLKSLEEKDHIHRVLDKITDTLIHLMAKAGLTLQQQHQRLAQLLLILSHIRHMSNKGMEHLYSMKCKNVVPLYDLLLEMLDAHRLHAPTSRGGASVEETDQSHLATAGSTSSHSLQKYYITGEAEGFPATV
Androgen receptor (Homo sapiens), sequence (P10275 whole entry, looked up): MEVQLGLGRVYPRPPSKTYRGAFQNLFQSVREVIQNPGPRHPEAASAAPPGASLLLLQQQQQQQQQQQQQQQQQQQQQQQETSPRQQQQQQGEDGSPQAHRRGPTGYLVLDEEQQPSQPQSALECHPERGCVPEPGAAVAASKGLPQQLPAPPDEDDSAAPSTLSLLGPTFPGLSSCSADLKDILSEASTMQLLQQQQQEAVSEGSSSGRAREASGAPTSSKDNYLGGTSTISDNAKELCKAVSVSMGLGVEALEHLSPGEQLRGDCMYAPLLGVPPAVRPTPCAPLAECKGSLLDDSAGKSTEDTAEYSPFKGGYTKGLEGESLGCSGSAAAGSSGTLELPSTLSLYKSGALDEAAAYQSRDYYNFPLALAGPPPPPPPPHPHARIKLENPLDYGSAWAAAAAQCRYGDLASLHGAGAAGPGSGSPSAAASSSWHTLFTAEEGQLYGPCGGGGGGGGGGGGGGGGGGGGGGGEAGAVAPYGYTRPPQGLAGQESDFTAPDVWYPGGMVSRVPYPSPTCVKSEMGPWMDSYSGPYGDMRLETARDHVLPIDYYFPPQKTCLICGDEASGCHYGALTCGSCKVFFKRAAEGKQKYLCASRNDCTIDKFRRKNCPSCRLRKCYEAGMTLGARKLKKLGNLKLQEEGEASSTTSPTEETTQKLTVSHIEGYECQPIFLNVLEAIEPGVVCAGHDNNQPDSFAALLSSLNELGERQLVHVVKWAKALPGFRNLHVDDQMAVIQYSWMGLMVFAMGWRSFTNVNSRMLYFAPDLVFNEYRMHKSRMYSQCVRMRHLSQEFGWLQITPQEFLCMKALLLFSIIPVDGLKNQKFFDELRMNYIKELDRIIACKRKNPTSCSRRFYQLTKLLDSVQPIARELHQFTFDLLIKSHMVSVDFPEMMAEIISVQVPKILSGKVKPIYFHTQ

With `C[C@@H]1CC[C@H]2[C@@H](C)C(=O)O[C@@H]3O[C@@]4(C)CC[C@@H]1[C@]32OO4`, the Potency result in [1], in assay [2], in assay [3], in [4], in [6] and in [7] was “inactive” each time. The Potency result in assay [8] and in [9] was “inactive” in each case. Also, the call in assay [5] was inactive.
With `COc1ccc(-c2ccccc2)cc1NNC(=O)OC(C)C`, the Potency entry in assay [1], in assay [2], in assay [3], in assay [6], in assay [7] and in assay [8] was “inactive” in each case. The Potency is 63.7 µM (active) in [4] and 71.5 µM (active) in assay [10].
On to `O=C1C(Cl)C(CCl)CN1c1cccc(C(F)(F)F)c1` (stereo not given), for which the Potency result in [1], in assay [2], in assay [3], in assay [6], in assay [7] and in assay [8] was “inactive” in each case. For the same molecule, the Potency result in assay [9] was “inactive”. Also, the Potency in assay [4] is 3.86 µM (active).
For the molecule `O=S1(=O)OC(c2cc(Br)c(O)c(Br)c2)(c2cc(Br)c(O)c(Br)c2)c2ccccc21`, the Potency entry in [1] was “inactive”. The Potency was 14.1 µM (active) in assay [2]; 22.3 µM (active) in assay [3]; 5.6 µM (active) in assay [4]; 17.7 µM (active) in assay [10]; 3.97 µM (active) in [6]; 14.1 µM (active) in assay [8]. Also, the Potency in assay [9] is 15.8 µM (active).
Regarding `O=NN1CCCCCC1`, the Potency entry in assay [1], in assay [2], in assay [3], in assay [4], in [10] and in assay [6] was “inactive” throughout. Moreover, the Potency entry in assay [7], in [8] and in [9] was “inactive” in each case.
Regarding `N#CCC#N`, the Potency result in assay [1], in [2], in assay [3], in [6], in assay [7] and in [8] was “inactive” throughout. Also, the Potency result in assay [9] was “inactive”. In assay [4], the Potency was 10.9 µM (active).
With `CC1Sc2c(C(=O)O)c(=O)c3cc(F)c(N4CCNCC4)cc3n21` (stereo not given), the Potency result in assay [1], in assay [2], in [3], in assay [4], in [10] and in [6] was “inactive” each time. Moreover, the Potency entry in assay [7], in assay [8] and in assay [9] was “inactive” in each case.
As to `ClCc1cccc(Cl)c1`, the Potency result in assay [1], in assay [2], in assay [3], in assay [4], in assay [10] and in assay [6] was “inactive” throughout. The Potency entry in assay [7], in assay [8] and in [9] was “inactive” each time.
Regarding `CCN(C)N=O`, the Potency entry in [1], in assay [2], in assay [3], in [10], in assay [6] and in assay [7] was “inactive” each time. In addition, the Potency entry in [8] and in assay [9] was “inactive” throughout.
Turning to `O=C1C(=O)c2cccc3cccc1c23`, the Potency result in assay [1], in assay [2], in assay [3], in assay [6], in [7] and in assay [8] was “inactive” throughout. In addition, the Potency in [10] is 54.4 µM (active).
Turning to `N#Cc1ccc(Cl)cc1`, the Potency entry in [1], in assay [2], in assay [3], in [10], in [6] and in assay [7] was “inactive” each time. Moreover, the Potency entry in assay [9] is “inactive”.
Regarding `C=CC(=O)OCC(C)C`, the Potency result in assay [1], in assay [2], in [3], in assay [10], in [7] and in assay [9] was “inactive” throughout. Moreover, the Potency in assay [6] is 19.2 µM (active).
Regarding `CCOP(=S)(OCC)Oc1cc(Cl)c(Br)cc1Cl`, the Potency result in [1], in assay [2], in assay [3], in assay [10], in assay [6] and in assay [7] was “inactive” each time. Besides, the Potency result in assay [8] was “inactive”.
For the molecule `Cn1cc[n+](C)c1` (tested in a mixture with another compound), the Potency result in [1], in assay [2], in [3], in assay [10], in [6] and in assay [7] was “inactive” in each case. Besides, the Potency result in assay [8] and in [9] was “inactive” in each case.
Take `CCOP(=O)(OCC)SCCSCC`: the Potency result in [1], in [2], in assay [3], in assay [10], in [6] and in [7] was “inactive” each time. In addition, the Potency entry in assay [8] and in assay [9] was “inactive” throughout.
On to `O=C(OC1CCCCC1)c1ccccc1C(=O)OC1CCCCC1`, for which the Potency result in [1], in assay [2], in assay [3], in [10], in assay [6] and in assay [7] was “inactive” each time.
Consider `ClCc1ccccc1`, for which the Potency entry in [1], in [2], in assay [3], in assay [10], in [6] and in assay [7] was “inactive” in each case. Also, the Potency result in assay [8] was “inactive”.
As to `CC(C)(OO)c1ccccc1`, the Potency result in [1], in assay [2], in assay [3], in [10], in assay [6] and in assay [7] was “inactive” throughout. Further, in assay [8], the Potency entry was “inactive”.
On to `CC(C)=CCOc1c2occc2cc2ccc(=O)oc12`, for which the Potency result in assay [1], in assay [2], in assay [3], in assay [10], in assay [6] and in assay [7] was “inactive” each time. Besides, the Potency entry in assay [8] and in assay [9] was “inactive” in each case.
Turning to `Cl/C=C\Cl`, the Potency entry in assay [1], in assay [2], in assay [3], in [10], in assay [7] and in assay [8] was “inactive” each time. The Potency entry in [9] is “inactive”.
With `CCOc1ccc(C(C)(C)COCc2cccc(Oc3ccccc3)c2)cc1`, the Potency result in assay [1], in assay [2], in assay [3], in assay [10], in assay [6] and in [7] was “inactive” throughout.
Consider `ClCC(Br)CBr` (stereo not given), for which the Potency result in [1], in assay [2], in [3], in assay [10], in assay [6] and in assay [7] was “inactive” in each case. Besides, the Potency entry in assay [8] and in assay [9] was “inactive” each time.
As for `c1ccoc1`, the Potency result in assay [1], in assay [2], in assay [3], in assay [10], in assay [6] and in assay [7] was “inactive” throughout. Besides, the Potency result in assay [9] was “inactive”.
Regarding `CCBr`, the Potency result in [1], in [2], in [3], in [10], in [6] and in assay [7] was “inactive” in each case. The Potency result in assay [8] and in assay [9] was “inactive” each time.
For the molecule `CCCN(CC1CC1)c1c([N+](=O)[O-])cc(C(F)(F)F)cc1[N+](=O)[O-]`, the Potency entry in assay [1], in assay [2], in assay [3], in assay [10], in assay [6] and in [7] was “inactive” in each case. The Potency entry in [8] and in [9] was “inactive” throughout.
For the molecule `COC(=O)C(C)N(C(=O)Cc1ccccc1)c1c(C)cccc1C` (stereo not given), the Potency entry in assay [1], in assay [2], in assay [3], in assay [10], in assay [6] and in assay [7] was “inactive” each time. Also, the Potency entry in assay [8] and in assay [9] was “inactive” throughout.
Consider `CCCCNP(N)(N)=S`, for which the Potency result in assay [1], in [2], in assay [3], in [10], in assay [6] and in [7] was “inactive” each time. For the same molecule, the Potency entry in [8] is “inactive”.
As to `O=C(NC(=O)c1c(F)cccc1F)Nc1ccc(OC(F)(F)C(F)OC(F)(F)F)c(Cl)c1` (stereo not given), the Potency result in [1], in assay [2], in assay [3], in assay [10], in assay [6] and in assay [7] was “inactive” throughout. Moreover, the Potency result in assay [8] and in assay [9] was “inactive” in each case.
